Reference: PubChem BioAssay (NCATS)
Inconclusive results are not listed. Where a call stands in place of a potency, no number is given. The source made the active and inactive calls. The call rests on the fitted dose curve; in most records, active means well fitted inhibition curve with a large enough effect; inconclusive means small, poorly fitted or top-dose-only effect; inactive means no such curve, though single readings can be large or run the other way. *1 amine or outer side, *2 acyl side, *3 side chain or, on linkers, in order; H or OH if unused. Where a SMILES comes first, the peptide text is derived from it. Bridges are numbered along the chain shown (N, C = ends). X6 = O=C(CCC[*:2])[*:1]

Each compound was assayed on Zika virus NS2B-NS3 protease (linked construct) (assay: Primary screen NINDS Rhodamine qHTS for Zika virus inhibitors (AID 1347160; further: nearly all actives have a fitted effect of over 55% in size)). Settings: purified NS2B-NS3 protease, Rhodamine110 substrate fluorescence; series mostly up to 57.1 µM.
Summary of the method: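 Each compound, titrated, sat 15 min with 25 nM linked protease before 1.5 microM Rhodamine110 substrate went in. Fluorescence gain over the next 15 min, in pH 8.0 Tris with Tween 20, gave Hill-fitted curves.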

SMILES | Potency | activity change, negative = inhibition
CC1(C)NC2N(C1=O)c1ccccc1C2(O)CC(C(=O)O)n1cnc2ccccc2c1=O (centres undefined) | inactive | –
COC1CC(=O)C23C(=O)NC(CC(C)C)C2C(C)C(C)=CC3/C=C(\C)CCC1O (centres undefined) | inactive | –
COc1ccccc1CC(C(=O)O)N(C)C(=O)c1ccccc1 (centres undefined) | inactive | –
C[C@]1(OC(=O)/C=C/c2ccccc2)C[C@H](O)[C@]2(O)C=CO[C@@H](O[C@@H]3O[C@H](CO)[C@@H](O)[C@H](O)[C@H]3O)C12 (some centres undefined) | inactive | –
O=C(NN1CCCCC1)c1nn(-c2ccc(Cl)cc2Cl)c(-c2ccc(C#Cc3ccc(C(F)(F)F)cc3)s2)c1CNS(=O)(=O)N1CCCC1 | inactive | –
CC1=CC(=O)OC(C)(CC(C)(O)C(=O)O)C1 (centres undefined) | inactive | –
CCOC(=O)c1c(C)nn(-c2cccc([N+](=O)[O-])c2)c1C | inactive | –
CC[C@H](C)[C@@H]1NC(=O)[C@H](Cc2ccc(OC)cc2)NC(=O)CCCSC[C@@H](C(=O)N2CCC[C@H]2C(=O)N[C@@H](CC(C)C)C(=O)NCC(N)=O)NC(=O)[C@H](CC(N)=O)NC(=O)[C@H](CCC(N)=O)NC1=O (Y(Me)IQNCPLG-NH2; linker N-5 via X6) | inactive | –
C[C@H]1[C@H](C)CC[C@]2(C(=O)O)CC[C@]3(C(=O)O)C(=CCC4[C@@]5(C)CC[C@H](O[C@@H]6O[C@H](C)[C@@H](O)[C@H](O)[C@H]6O)C(C)(C)C5CC[C@]43C)[C@H]12 (some centres undefined) | inactive | –
CC(=O)N1CCN(NC(=O)c2ccc(F)cc2)CC1 | inactive | –
CC(C)(O)C1CCC2(C)C3C(O)C4C(C13)C42CO (centres undefined) | inactive | –
CC(=O)O[C@@H]1[C@H](O[C@@H]2OC[C@](O)(CO)[C@H]2O)[C@@H](O[C@@H]2O[C@@H](C)[C@H](O)[C@@H](O)[C@H]2O)[C@H](OC(=O)[C@]23CCC(C)(C)C[C@H]2C2=CCC4[C@@]5(C)C[C@H](O)[C@H](O[C@@H]6O[C@H](C(=O)O)[C@@H](O)[C@H](O)[C@H]6O)[C@@](C)(C(=O)O)C5CC[C@@]4(C)[C@]2(C)CC3)O[C@@H]1C (some centres undefined) | inactive | –
COCCN(C)Cc1ccc2nc3sc(C(=O)N(C)C4CCCCC4)cn3c2c1 | inactive | –
CC1(C)C[C@H]2C3=CCC4[C@@]5(C)CC[C@H](O[C@H]6O[C@H](C(=O)O)[C@@H](O)[C@H](O)[C@H]6O[C@H]6O[C@H](CO)[C@@H](O)[C@H](O)[C@H]6O[C@@H]6O[C@H](CO)[C@@H](O)[C@H](O)[C@H]6O)[C@](C)(CO)C5CC[C@@]4(C)[C@]3(C)CC[C@@]2(C)[C@H](O[C@@H]2OC[C@H](O)[C@H](OC3O[C@H](CO)[C@@H](O)[C@H](O)[C@H]3O)[C@H]2O)[C@@H]1O (some centres undefined) | – | -4.25% [at 10.7 µM] (inactive)
CC(=O)c1c(O)cc2c(c1C)C(=O)CC(O)C2 (centres undefined) | inactive | –
CC(=O)O[C@H]1[C@H](C)[C@@H](O)[C@H]2[C@@H]1C=C(C(=O)O)[C@H]1C[C@@H]3[C@H]([C@H]21)[C@H]1C(=O)O[C@@H]2CC[C@@]3(C)O[C@]1(O)[C@@H]2C | inactive | –
CC(C)(C)c1cc(CN2CCN(CC(O)c3ccc(Cl)cc3)CC2)cc(C(C)(C)C)c1O (centres undefined) | inactive | –
C[C@]12CCC(=O)C=C1[C@@H](O)C[C@@H]1[C@@H]2[C@@H](O)C[C@@]2(C)[C@H]1CC[C@]2(O)C(=O)CO | inactive | –
COc1ccc(/C=C/C(=O)O[C@@H]2[C@@H](O)[C@H](C)O[C@@H](OC3C4C=COC(O[C@@H]5O[C@H](CO)[C@@H](O)[C@H](O)[C@H]5O)C4C4(CO)OC34)[C@@H]2O)cc1OC (some centres undefined) | inactive | –
Cc1c(-c2ccnn2C)cc(C(=O)NCc2ccc(S(C)(=O)=O)cn2)c(=O)n1-c1cccc(C(F)(F)F)c1 | inactive | –
CC[C@H](/C=C/[C@@H](C)[C@H]1CC[C@H]2[C@@H]3CC=C4C[C@@H](O)CC[C@]4(C)[C@H]3CC[C@]12C)C(C)C | – | 7.22% [at 4.91 µM] (inactive)
C[C@@H]1CC[C@]2(C)C3(C)CC[C@@]2(OC3=O)[C@@]12C[C@H](c1ccoc1)OC2=O | inactive | –
OC[C@H]1O[C@@H](n2cnc3c(NCc4ccc(O)cc4)ncnc32)[C@H](O)[C@@H]1O | inactive | –
COC(=O)C1=CO[C@@H](O[C@@H]2O[C@H](CO[C@@H]3O[C@H](COC(=O)/C=C/c4ccc(O)cc4)[C@@H](O)[C@H](O)[C@H]3O)[C@@H](O)[C@H](O)[C@H]2O)[C@@H]2C(CO)=CC[C@H]12 | inactive | –
